Screens from PubChem BioAssay.
This is a sample that favours compounds with a hit; in the whole collection about 1.4% have one here.
MenB inh: M. tuberculosis MenB inhibitors, primary screen, biochemical, absorbance | MenB enzyme assay, absorbance read-out | inhibition, % (test concentration not listed) | hit rate 0.43% among 100,000 | AID 540299, 2011; in the data active means inhibition above about 21%, passing the limit was not always enough
Target sequence (P9WNP5 whole entry, looked up): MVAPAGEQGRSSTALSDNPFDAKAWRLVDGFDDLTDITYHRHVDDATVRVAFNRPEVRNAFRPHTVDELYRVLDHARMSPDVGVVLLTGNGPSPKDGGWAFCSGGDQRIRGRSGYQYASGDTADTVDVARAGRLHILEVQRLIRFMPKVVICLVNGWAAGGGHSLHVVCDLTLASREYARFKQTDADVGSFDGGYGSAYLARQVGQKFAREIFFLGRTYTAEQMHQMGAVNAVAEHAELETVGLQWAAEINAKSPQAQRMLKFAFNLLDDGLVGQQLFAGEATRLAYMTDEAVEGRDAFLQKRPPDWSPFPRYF
Polio RdRp inh: poliovirus RdRp elongation inhibitors, primary screen, biochemical, fluorescence polarization, total intensity | Genome polyprotein (Poliovirus type 1 (strain Mahoney)), P03300 | poliovirus polymerase elongation; active compounds read low | % elongation, % (compound at 16.7 µg/mL) | hit rate 0.66% among 150,000 | AID 588519, 2011; in the data active means % elongation below about 90%
Mtb MbtI inh: MbtI salicylate synthase inhibitors, primary screen, biochemical, fluorescence intensity | AID 493033, 2011 | purified MbtI enzyme, fluorescence intensity read-out | P9WFX0 | inhibition, % (concentration not given with the values) | hit rate 0.89% among 100,000; in the data active means inhibition mostly above about 56%, no sharp cut-off; inactive means mostly below about 77%
* = called active by the depositor; x = not tested or not shown; ! = a repeat was not active.

SMILES	MenB inh	Polio RdRp inh	Mtb MbtI inh
CN(C)c1ccc(NC(=O)Cn2c(SCc3ccccc3F)nc3cccnc32)cc1	x	19*	x
Cc1ccc(C(=O)CC(C(=O)O)N2CCN(C)CC2)cc1 (centres undefined)	31*	104	x
S=C(SCc1ccc(CSC(=S)N2CCOCC2)cc1)N1CCOCC1	-6	100	x
NCCn1ccc2ccccc21	-18	99	6
CCOc1ccc(NC(=O)CCC(=O)n2nc(-c3ccccc3)cc2-c2ccccc2)cc1	3	100	x
CCN(CC)c1ccc(NC(C)=O)c(C)c1	-13	102	-6
O=C1CC(Nc2ccc(F)cc2)C(=O)N1C1CCCC1 (centres undefined)	-16	104	-1
O=C(Nc1ccc2c(c1)OCO2)C1(c2ccc(Cl)cc2)CC1	-6	95	-1
O=c1cc(NCCNc2cc(=O)oc3ccccc23)c2ccccc2o1	18	103	4
Cc1ccc(C(=O)CSC2=NCCCCC2)cc1	33*	93	16
Cc1nc(-c2c[nH]c3ccccc23)c(C)s1	-15	73*	x
CC(=O)N1Cc2ccccc2CC1C(=O)OCc1ccc(C#N)cc1 (centres undefined)	2	101	-8
N#Cc1sc(=S)n(-c2ccccc2)c1N	x	x	16
CC(C)NCC(O)COc1cccc2ccccc12 (centres undefined)	-17	100*!	61
COC(=O)C(Cc1ccccc1)NC(=O)Nc1ccccc1OC (centres undefined)	5	99	-30
OC(COCc1ccc2c(c1)OCO2)CN1CCN(c2ccc(F)cc2)CC1 (centres undefined)	-8	102	x
Clc1ccc(OCc2nnc3c4cnn(-c5ccccc5)c4ncn23)cc1	x	x	-12
c1ccc2c(c1)CCN(Cc1ccncc1)C2	-19	101	-19
O=Nc1c(O)[nH]c2cc3c(cc12)OCCO3	-12	86*	11
O=C(Nc1cccc(-c2noc(-c3ccccn3)n2)c1)c1ccco1	-20	101	-13
O=C1CCCCCN1Sc1ccccc1	9	102	70*
CO[C@@H]1[C@@H](OC(N)=O)[C@@H](O)[C@H](Oc2ccc3c(O)c(NC(=O)c4ccc(O)c(CC=C(C)C)c4)c(=O)oc3c2C)OC1(C)C	2	99	4
Cc1ccc(-c2noc(CN(C(=O)c3ccc(C)cc3Cl)C(C)C)n2)cc1	-4	102	-7
CCN(CC)C(=O)c1sc2nc(C)cc(C)c2c1N	x	x	4
O=C(OC(Cn1cncn1)c1ccc(Cl)cc1)c1ccccc1 (centres undefined)	x	103	1
SMILES	MenB inh	Polio RdRp inh	Mtb MbtI inh
CN1C(=O)C2C(N=CN2CCCO)N(C)C1=O (centres undefined)	-21	109	x
Cc1cc(C(=O)OCc2cc(=O)oc3cc(C)c(Cl)cc23)c(C)o1	11	101	4
COc1ccc(CCNC(=O)c2ccc3c(c2)N(Cc2cccc(C)c2)C(=O)c2ccccc2S3(=O)=O)cc1OC	x	82*	x
COc1cccc(C2N(Cc3ccccc3)C(=O)C2(F)F)c1OC (centres undefined)	x	89*	0
NC(=O)CSc1nc2cc(S(=O)(=O)N3CCOCC3)ccc2o1	-14	76*	87
COc1ccc(C2C(C(=O)O)c3ccccc3C(=O)N2Cc2ccc(Cl)cc2)cc1 (centres undefined)	5	103	5
Cn1cc(NC(=O)Nc2cccnc2)c2ccccc2c1=O	-26	103	65
COc1ccc(-c2cn3c(n2)CCC3)cc1	x	101	-8
CCCc1cc2ccccc2o1	32*	100	1
O=S(=O)(c1ccc(=S)[nH]c1)N1CCCCCC1	-8	106	95*
CCOc1ccc([C@@H]2[C@H](C(=O)O)c3ccccc3C(=O)N2Cc2ccccc2)c(O)c1	9	69*	3
Cc1ccc2cc(C#N)c(SCC(=O)Nc3ccccc3N3CCOCC3)nc2c1C	24	100	-4
N#Cc1c(Cl)nc(N2CCOCC2)c(Cl)c1Cl	-20	104	-9
c1ccc2c(c1)COC1(CCCCC1)N2	38*	102	1
Cc1nc(Cc2nnc(SCc3cc(=O)oc4cc(C)c(C)cc34)o2)cs1	-30	-2.0*	53
NC1=NN=C(c2ccc3c(c2)OCCO3)CS1	15	98	16
Cc1cc(C(=O)COC(=O)c2ccc(Cl)s2)c(C)n1-c1ncn[nH]1	-36	103	-7
CC(C)Cc1nn2c(=O)cc(COC(=O)c3ccc4c(c3)OCO4)nc2s1	x	73*	x
Cc1cc(=O)oc2cc(OCC(=O)O)ccc12	-17	105	107
COCCNC(=S)N1CCCN(c2nc3cc(C)ccc3cc2C#N)CC1	21*	102	22
CN(C(=S)NCc1ccc2c(c1)OCO2)C1CCS(=O)(=O)C1 (centres undefined)	-1	88*	84*
Cc1ccc(S(=O)(=O)CC(=O)Nc2sc3c(c2C(N)=O)CCCC3)cc1	x	110	x
Cn1c(=O)c2c(nc(Oc3cccc(/C=N/NC(=O)c4nonc4N)c3)n2C)n(C)c1=O	-16	100	-1
CC(=O)n1nc(C)cc1-c1ccccc1	-5	104	x
CCCCc1ccc(-n2nc3cc(C)c(NC(=S)NC(=O)c4ccco4)cc3n2)cc1	-4	101	-12
SMILES	MenB inh	Polio RdRp inh	Mtb MbtI inh
CCc1noc(C)c1C(=O)OCC(=O)c1ccc2ccccc2c1	-20	105	1
C=CCN(CC=C)Cn1nc(Nc2ccccc2F)sc1=S	3	107	99*
CN=Cc1cc(-c2ccccc2)oc1S	-155	101	53
Cc1ccc(N2CN=c3s/c(=C4\C(=O)N(C)c5ccccc54)c(=O)n3C2)cc1	5	103	-1
O=C(COC(=O)c1ccccc1)Nc1ccc(OC(F)F)cc1	2	99	-8
Cc1c(C(=O)Nc2ccc(Cl)cc2)sc(N)c1C(N)=O	-58	95	-49
COC(=O)c1cc(S(=O)(=O)NC2CCCCC2C)c[nH]1 (centres undefined)	-16	101	-12
Oc1cccc(N=Cc2cc(Br)ccc2O)c1	-1	104	x
CCOC(=O)C1C(=O)C=C(c2ccc(NS(C)(=O)=O)cc2)CC1c1ccco1 (centres undefined)	-41	102	14
O=C(CS(=O)(=O)c1ccccc1)Nc1ccccn1	9	100	21
CCCN1CCSC1=Nc1ccccc1F	-3	105	-6
CCOC(=O)C1CCCN(Cn2nnn(-c3ccc(OC)cc3)c2=S)C1 (centres undefined)	11	79*	63*
N#CCSc1nc(-c2cccs2)cc(-c2cccs2)c1C#N	10	101	15
CCOC(=O)CC(=N)N	-26	103	-5
NCCc1ccc2c(c1)OCO2	2	110	4
CCC(=O)N1CCN(c2ccc(N)cc2)CC1	-53	104	0
CC1CCCC(C)N1CC(=O)O (centres undefined)	-67	102	-4
Cc1ccc(O)c(C(=O)c2cnn(-c3nc(C)cc(=O)[nH]3)c2)c1	-24	100	193
CC(C)NCC(O)COc1cccc2[nH]ccc12 (centres undefined)	6	99	2
CC(C)(C)OC(=O)NCc1cccs1	33*	102	6
